Results from PubChem BioAssay AID493214 (National Center for Advancing Translational Sciences (NCATS), 2011).
Active and inactive are the calls of the source. Calls come from the whole dose curve; as a rule, active = well fitted inhibition curve with a large enough effect; inactive = no such curve, though single readings can be large or run the other way.

Biological target: 4'-phosphopantetheinyl transferase Sfp (Bacillus subtilis) (UniProt P39135)
Assay: Inhibitos of Bacillus subtilis Sfp phosphopantetheinyl transferase (PPTase): Dry Powder Followup
Text: The covalent attachment of a phosphopantetheinyl (4'-PP) arm to a variety of synthases and other proteins is a key posttranslational protein modification. The 4'-PP is installed on the proteins post-translationally from coenzyme A (CoA) on a conserved serine residue by action of phosphopantetheinyl transferase (PPTase) enzymes. Phosphopantetheinylation is essential for synthase activity, and removal of the PPTase gene precludes natural product synthesis in microorganisms, or in the case of fatty acid biosynthesis, renders the organism unviable. PPTase enzymes belong to a distinct structural superfamily. Within bacteria, these enzymes are grouped into two classes based upon primary structure, the AcpS-Type and Sfp-Type PPTases.
Sfp-type PPTases, corresponding to an activator of surfactin production in Bacillus subtilis, are responsible for modifying type I polyketide and nonribosomal peptide synthases of prokaryotes. Sfp-type PPTases are responsible for the activation of a variety of pathogen-associated virulence factors. […]
In search of small molecule Sfp-PPTase inhibitors, a fluorescence quenching assay was developed for detection of Bacillus subtilis Sfp-PPTase enzymatic activity in a miniaturized high-throughput format. […]
Inhibition of Sfp-PPTase was detected by recording the fluorescence intensity change over a 30-minute reaction period at a 525 nm excitation and 598 nm emission. […]
Three uL of reagents, consisting of buffer (in columns 3 and 4 as negative control) and Sfp-PPTase (in columns 1, 2, 5 - 48) were dispensed into 1,536-well Greiner black solid bottom plate. […] The plate was then centrifuged at 1000 rpm for 15 seconds, and the fluorescence intensity recorded on a ViewLux High-throughput CCD imager (Perkin-Elmer) using standard BODIPY optics (525 nm excitation and 598 nm emission). The plate was then incubated for 30 minutes, and a second read on the ViewLux was performed. The fluorescence intensity difference over the 30-minute period was used to calculate the respective reaction rate for each well.

Chain of 4'-phosphopantetheinyl transferase Sfp (Bacillus subtilis) (P39135 whole entry, looked up): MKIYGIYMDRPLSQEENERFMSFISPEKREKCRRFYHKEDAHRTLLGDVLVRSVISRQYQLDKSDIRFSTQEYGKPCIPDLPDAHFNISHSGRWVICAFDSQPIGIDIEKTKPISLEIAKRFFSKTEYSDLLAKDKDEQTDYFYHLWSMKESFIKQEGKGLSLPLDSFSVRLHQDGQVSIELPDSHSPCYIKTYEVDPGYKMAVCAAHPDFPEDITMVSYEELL

| SMILES | outcome |
| --- | --- |
| Clc1ccccc1-c1nn2c(-c3ccncc3)nnc2s1 | inactive |
| O=c1[nH]c2ccccc2n2c(-c3ccccc3)nnc12 | inactive |
| Cn1c(SCC(=O)c2cc3ccccc3o2)nnc1-c1ccccc1 | inactive |
